# This is a sample that favours compounds with a hit; in the whole collection about 3.9% have one here.
# Eya2 phos inh = blocks the phosphatase activity of human Eya2. O00167. recombinant Eya2, OMFP fluorescence dephosphorylation (OMFP is methylfluorescein phosphate). Potency, µM (titrated, usually from 76.9 µM), inactives show top-dose activity, negative = inhibition, most hits filed as inhibitors. 330,000 compounds, 0.006% hits; note: potency is the fitted concentration of half-maximal effect; % is set by controls: 0 for no effect and ±100 for the full control effect
#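 Eya2 protein (added as 0.2 uM solution) was preincubated with compound for 10 min at ambient temperature in 50 mM HEPES pH 7.5, 50 mM NaCl, 5 uM MgCl2, 0.05% BSA, 1 mM DTT. OMFP (added at 50 uM) then reacted 10 min; fluorescence read at 485/525 nm.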
# D1 antag = blocks dopamine activation of the human D1 receptor; HEK293 TREx D1 cells, calcium flux, dopamine EC80; active compounds read low; activity change, negative = inhibition, % at 10 µM; 360,000 compounds, 3.2% hits; in the data active = activity change below about -30%; note: % is set by controls: 0 for no effect and ±100 for the full control effect
# Target sequence (P21728 whole entry, looked up): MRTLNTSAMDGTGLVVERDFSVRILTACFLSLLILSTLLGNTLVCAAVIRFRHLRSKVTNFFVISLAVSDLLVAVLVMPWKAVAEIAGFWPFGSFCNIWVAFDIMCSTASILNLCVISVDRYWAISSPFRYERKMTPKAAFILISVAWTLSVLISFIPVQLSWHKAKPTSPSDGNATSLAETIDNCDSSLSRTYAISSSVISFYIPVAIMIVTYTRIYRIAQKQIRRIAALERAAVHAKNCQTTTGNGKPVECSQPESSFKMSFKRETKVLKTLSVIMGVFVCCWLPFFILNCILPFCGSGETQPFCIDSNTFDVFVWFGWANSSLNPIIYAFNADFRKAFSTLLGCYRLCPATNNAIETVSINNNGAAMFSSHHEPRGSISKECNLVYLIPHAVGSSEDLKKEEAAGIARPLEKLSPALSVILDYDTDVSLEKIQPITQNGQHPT
#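 Compound effects on dopamine-evoked calcium signalling were measured in tetracycline-induced HEK293 Trex D1 cells. Dopamine at EC80 followed a 180 s compound pre-read, and fluorescence was tracked kinetically for 180 s more.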
# GALK inh = galactokinase (human) inhibition | Purified GALK, Kinase-Glo residual ATP luminescence | Potency, µM (highest dose often 57.5 µM), for inactives: at the top dose activity change, negative = inhibition, most hits filed as inhibitors | 270,000 compounds, 0.007% hits | AID 1868; note: potency is the fitted concentration of half-maximal effect; % is set by controls: 0 for no effect and ±100 for the full control effect
#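 ATP-depletion format; final 35 uM ATP, 100 uM D-galactose, 5 nM enzyme; pH 8.0 HEPES/Mg2+ buffer; 60 min RT; luminescence read 10 min after detection reagent.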
# D1 ag = agonists of human D1 dopamine receptor; P21728; HEK293 T-REx D1 cells, calcium flux, agonist mode; activation, % at 2 µM; 360,000 compounds, 1% hits; in the data active = activation above about 30%; note: 0% is about no effect
#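 Tetracycline-induced HEK293 TREx D1 cells, force-coupled to calcium signalling, were dye-loaded with a no-wash calcium kit. Compound was pin-added after a 10 s baseline. Fluorescence was read kinetically at 1 cycle/s for 180 s, with calcium rises flagged as agonism.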
# D1 potentiator = potentiators of human D1 dopamine receptor | 360,000 compounds, 0.036% hits | HEK293 TREx D1 cells, calcium flux, dopamine EC20 potentiation | potentiation, % at 10 µM | P21728; in the data active = potentiation above about 30%; note: 0% is about no effect
# USP2a block = blocks human ubiquitin-specific protease USP2a; AID 463254; O75604; 330,000 compounds, 0.01% hits; Potency, µM (titrated, usually from 38.3 µM), without a hit: at the highest dose activity change, negative = inhibition, most hits filed as inhibitors; USP2 core, Ub-CHOP2 coupled fluorogenic reporter, 485/531;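 note: potency is the fitted concentration of half-maximal effect; plate controls were DMSO wells for no effect and full inhibition by NEM control for full effect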
#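 Cell-free coupled assay: 10nM USP2 core preincubated 30min RT with compound in Tris-HCl pH 8.0/CaCl2/CHAPS buffer, then 25nM Ub-CHOP2 and 25nM reporter substrate; fluorescence (Ex 485/Em 531) read after 60min RT, normalized to NEM inhibition, concentration-response curves fitted.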
# * = called active by the depositor; ? = inconclusive; . = no result shown; [ ] = dose if it differs, or a comment. Unless noted, calls come from the whole dose curve; as a rule, active = well fitted inhibition curve with a large enough effect; inconclusive = small, poorly fitted or top-dose-only effect, or effect the other way; inactive = flat fitted curve, though single readings scatter.
SMILES,Eya2 phos inh,D1 antag,GALK inh,D1 ag,D1 potentiator,USP2a block
c1ccc(-c2cc(CSc3nc4ccccc4[nH]3)on2)cc1,-15%,-31*,-3%,16,-4,0%
Oc1ccc2ccc3[nH]cnc3c2c1,6%,8,6%,2,-2,1%
O=C(O)c1ccc(CNCc2cc(Cl)ccc2O)cc1,-3%,.,.,0,1,1%
CCOC(=O)C1=C(C)NC(C)=C(C(=O)OC)C1c1ccco1 (configuration not stated),?,-16,-3%,3,-3,9%
O=C(Nc1ccc2c(c1)OCO2)c1ccc2c(c1)OCO2,1%,5,4%,0,-2,-2%
Cc1c(NS(=O)(=O)c2cccc3nsnc23)c(=O)n(-c2ccccc2)n1C,-19%,-90*,0%,1,-3,3%
CCCCn1nnnc1SCC(=O)N1CCN(C(=O)c2ccco2)CC1,9%,-20,-1%,5,1,0%
COc1ccccc1C(=O)Nc1ccc(S(=O)(=O)Nc2nc(C)cc(C)n2)cc1,.,-16,.,3,-2,.
Cc1cccc(N(CC(=O)NC2CCCC2)C(=O)CCCC(=O)Nc2ccccn2)c1,-15%,-34*,2%,0,4,-1%
CSc1nc2sc3c(c2c(=O)n1C)CCC3,7%,-35*,5%,1,-1,5%
CCCSc1nnc(NC(=O)Cc2coc3cc(C)ccc23)s1,.,-9,.,7,0,.
O=C(c1ccccc1F)N1CCN(C2CCC(c3ccccc3)CC2)CC1 (configuration not stated),-14%,-26,2%,0,-3,-2%
O=C1OCC2OC(O)C(O)C(O)C2OC(=O)c2cc(O)c(O)c(O)c2-c2c(O)c(O)c3oc(=O)c4c(c(O)c(O)c5oc(=O)c2c3c54)-c2c1cc(O)c(O)c2O (configuration not stated),2%,4,-2%,0,0,0.5µM*
Cc1noc(NS(=O)(=O)c2ccc(NC(=O)Nc3ccc(Cl)c(Cl)c3)cc2)c1C,1%,-47*,-5%,33*,-13,2%
CCOc1ccc(C(=O)/C=C/c2ccc(SC)cc2)cc1,-1%,-30*,3%,18,0,-2%
O=C(CCCCCN1C(=O)c2cccc3cccc(c23)C1=O)NC1CCS(=O)(=O)C1 (configuration not stated),2%,-31*,0%,1,-3,1%
O=C1OCC2=C1C(c1cccc(Cl)c1)CC(=O)N2c1ccc(C(F)(F)F)cc1 (configuration not stated),.,1,.,-1,-5,.
CCOC(=O)C1=C(CNCCc2ccc(Cl)cc2)NC(=O)NC1c1ccc2c(c1)OCO2 (configuration not stated),6%,9,1%,2,-2,-5%
Cc1c(Cl)ccc2sc(N3CCN(C(=O)CCS(=O)(=O)c4ccc(F)cc4)CC3)nc12,.,.,.,18,-1,.
CC1(C)CC2CC(C)(CN2C(=O)c2ccccc2)C1 (configuration not stated),1%,4,3%,0,-4,1%
Clc1ccc(CCNC(c2nnc(-c3ccccc3)o2)c2ccccc2Cl)cc1 (configuration not stated),.,-10,.,69*,7,.
COc1cc(CNCCCN2CCOCC2)cc(Br)c1OCc1ccc(Cl)cc1,-16%,.,0%,72*,-7,1%
Cc1ccc(NC(=O)c2c(C)oc3ccc(O)c(CN4CCCCC4)c23)c(C)c1,.,14,.,2,0,.
CCCc1cc(=O)[nH]c(SCC(=O)N(C)CC(=O)Nc2ccc(C)cc2)n1,9%[15.4 µM],-36*,1%,2,-8,1%
CCOC(=O)c1ccc(NC(=O)C(CC)Sc2nc3ccncc3[nH]2)cc1 (configuration not stated),.,25,.,53*,-1,.
SMILES,Eya2 phos inh,D1 antag,GALK inh,D1 ag,D1 potentiator,USP2a block
Cc1cc(C(=O)Nc2ccc(C)c(S(=O)(=O)N3CCOCC3)c2)c(C)o1,4%,0,8%,-1,-2,0%
CSc1cccc(NC(=O)c2cc(S(=O)(=O)N3CCc4ccccc43)cn2C)c1,-4%,-56*,.,9,0,3%
Cc1nc2ccccc2n1CCOc1ccccc1,2%,-42*,-7%,10,3,3%
Cc1ccc(C(=O)/C=C/Nc2ccc(S(=O)(=O)Nc3cc(C)nc(C)n3)cc2)cc1,1%,-57*,-1%,8,-3,0%
COc1cccc(CSc2nc3n(n2)C(c2cccnc2)C(C(=O)Nc2ccccc2C)=C(C)N3)c1 (configuration not stated),.,-7,.,-1,-2,.
CC(C)C(=O)NC(=S)Nc1ccc(S(=O)(=O)N2CCN(C)CC2)cc1,-3%,-2,-2%,1,4,1%
O=C(O)c1ccc(Cn2nnc3sc4c(c3c2=O)CCCC4)cc1,6%,-30*,-1%,2,1,7%
CCCCn1c(CNC(=O)c2ccc(OC)cc2)nnc1SCC(=O)Nc1ccc(OC)cc1,.,-4,.,1,1,.
COc1ccc(-n2nc([N+](=O)[O-])c(=NCCc3ccc(C)cc3)n2O)cc1,-2%,-9,1%,1,-2,0%
CC(NC(=O)COC(=O)c1cc(NS(=O)(=O)c2ccc(Cl)c([N+](=O)[O-])c2)ccc1O)C1CC2CCC1C2 (configuration not stated),1%,-31*,0%,7,-7,-18%
CCOc1ccc(NC(=O)CN(C)Cc2ccc3c(c2)OCO3)cc1S(=O)(=O)N1CCCC1,8%,-35*,.,0,-6,-1%
Cc1ccc2[nH]c3c(=O)n(CC(=O)N(CCN(C)C)Cc4ccccc4)ncc3c2c1,.,8,.,3,-7,.
COc1ccccc1CNC(=O)CN1C(=O)CSc2c1c(C)nn2-c1ccccc1,.,-5,.,0,-4,.
O=C(O)CCCCCNCc1ccncc1,6%,-41*,-1%,1,-10,-2%
C=C(C)n1c(=O)n(Cc2ccccc2C)c2ccccc21,0%,10,-7%,93*,1,7%
COc1cccc(C2c3[nH]c4ccccc4c3CCN2Cc2cnc(C)s2)c1OC (configuration not stated),3%,-43*,7%,1,6,1%
Cc1cccc(N(C(=O)c2nsc(Cl)c2Cl)C(C(=O)NC2CCCC2)c2ccc(O)cc2)c1C (configuration not stated),0%,-40*,1%,6,-8,2%
CC(=O)CCC1CC(c2ccc(Cl)cc2)=NO1 (configuration not stated),1%,-6,.,1,-3,1%
Cc1cccc(C(=O)Nc2c(C(=O)NCc3ccc(Cl)cc3)sc3nc(C)cc(C)c23)c1,.,0,.,0,-4,.
CCOc1ccccc1CN(CCc1ccc2c(c1)OCO2)Cc1cc(OC)c(OC)cc1OC,.,-20,.,1,-5,.
O=C(N/N=C/c1cc(Br)cc(Br)c1O)c1ccncc1,6%,-4,15%,54*,14,13%
O=C(/C=C/c1cccc([N+](=O)[O-])c1)Nc1cccc(NC(=O)c2cccs2)c1,-3%,-46*,-2%,2,0,-1%
